TEAD-YAP block = TEAD-YAP interaction inhibition. HEK-TIYL cells, TEAD-Gal4/YAP UAS-luciferase luminescence. inhibition, % at 9.12 µM. 640,000 tested, 1.4% active. AID 1259422; in the data active = inhibition above about 32%;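 also: 0% = median of test compound wells and 100% = reference inhibitor wells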
FBW7 act = human FBW7 E3 ligase activation, primary screen | Q969H0 | AlphaScreen FBW7–phospho-cyclin E peptide binding, activator screen | normalized activity (activation), % at 26.1 µM | 650,000 tested, 0.13% active; in the data active = normalized activity above about 1.9%;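 also: purified mutant Fbw7 with reduced substrate affinity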
GPR151 activ = activates the human receptor GPR151. Q8TDV0. PathHunter beta-arrestin GPR151 cells, luminescence. activation, % at 11.2 µM. 650,000 tested, 1% active; in the data active = activation above about 4.9%;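 also: 0% = median of compound wells and 100% = cells with positive control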
MITF inh = human MITF inhibition, primary screen; AlphaScreen MITF homodimerization, bead proximity signal; inhibition, % at 2.6 µM; 650,000 tested, 0.91% active; AID 1259374; in the data active = inhibition above about 50%;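 also: 0% = vehicle wells with protein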
Target sequence (O75030 whole entry, looked up): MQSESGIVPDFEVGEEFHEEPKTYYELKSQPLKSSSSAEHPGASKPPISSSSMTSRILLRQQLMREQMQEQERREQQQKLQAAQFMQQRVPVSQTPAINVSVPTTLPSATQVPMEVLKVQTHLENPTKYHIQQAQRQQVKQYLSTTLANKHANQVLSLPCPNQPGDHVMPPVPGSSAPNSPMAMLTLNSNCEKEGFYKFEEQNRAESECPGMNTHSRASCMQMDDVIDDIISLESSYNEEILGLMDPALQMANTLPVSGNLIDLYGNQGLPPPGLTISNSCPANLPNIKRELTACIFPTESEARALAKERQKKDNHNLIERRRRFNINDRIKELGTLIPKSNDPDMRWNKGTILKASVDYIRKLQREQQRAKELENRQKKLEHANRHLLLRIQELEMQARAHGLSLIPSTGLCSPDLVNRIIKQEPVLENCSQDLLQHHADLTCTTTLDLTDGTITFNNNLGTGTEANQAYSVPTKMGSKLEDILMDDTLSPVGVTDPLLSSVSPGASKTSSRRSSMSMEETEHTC
MITF confirm = human MITF inhibition, confirmation; AID 1259372; AlphaScreen MITF homodimerization, biotin/His-MITF beads; 4,700 tested, 16% active; shares compounds with MITF inh; inhibition, % at 2.6 µM;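 active = inhibition above a cutoff derived from the DMSO control wells, cut at about 28% in these data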;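 also: 0% = MITF dimer wells with DMSO only; inhibitors lower the bead chemiluminescence by keeping MITF from dimerizing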
AS interf DR = AlphaScreen optical interference, dose response counter-screen; shares compounds with MITF inh; AlphaScreen optical interference counterscreen, cell-free; 480 tested, 6% active; IC50, µM; call rule not given here
AlphaScreen intf2 = optically interferes with AlphaScreen signal; shares compounds with MITF inh; LysRS AlphaScreen counterscreen, signal interference, triplicate; inhibition, % at 2.6 µM; 4,700 tested, 7.6% active; AID 1259376;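 active = inhibition above a cutoff derived from the DMSO control wells, cut at about 30% in these data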
Numbers without * were called inactive; . = no result given. This is a sample that favours compounds with a hit; in the whole collection about 3.5% have one here.

SMILES | TEAD-YAP block | FBW7 act | GPR151 activ | MITF inh | MITF confirm | AlphaScreen intf2 | others
COc1ccc(/C=N/NC(=O)C(=O)Nc2cc(Cl)ccc2Cl)cc1 | -4 | 0 | 1 | -5 | . | .
CCOc1ccc(OCCOCCN2CCN(C)CC2)cc1 | 7 | 0 | -1 | 72* | 12 | -6
O=c1[nH]c(N2CCCCC2)nc2c1CCN(Cc1c(F)cccc1F)C2 | 0 | 0 | 0 | 6 | . | .
CN1CCN(CCCOc2ccccc2C=O)CC1 | -2 | 1 | -1 | 65* | 6 | 17
C1=CC2CC1CC2CN1CCN(C2CCCC2)CC1 (stereo not drawn) | 1 | 0 | 0 | 67* | -18 | -4
COc1cc(C(=O)Oc2ccc3c(=O)c(Oc4cc(C)cc(C)c4)coc3c2)cc(OC)c1OC | 2 | 0 | 1 | 3 | . | .
O=C(N/N=C\c1cccc([N+](=O)[O-])c1)c1cnccn1 | -21 | 0 | -1 | 66* | 1 | 15
c1coc(CN2CCN(C3CCCCCC3)CC2)c1 | 12 | 0 | 1 | 74* | 0 | 5
CCC(=O)c1ccccc1OCCCN1CCN(Cc2ccccc2)CC1 | 4 | 0 | 1 | 56* | 4 | 20
CCCCCCOc1ccc2c(=O)c(Oc3cc(C)ccc3C)coc2c1 | 0 | 0 | 0 | 2 | . | .
CCN(CCC(=O)Nc1ccc(F)cc1)Cc1ccccc1 | 4 | 0 | -1 | 4 | . | .
CC1CN(Cc2ccccc2Br)CC(C)O1 (stereo not drawn) | 0 | 0 | -1 | 67* | 1 | 4
CCN1CCN(C2CCN(Cc3ccccc3C)CC2)CC1 | -3 | 0 | 0 | 14 | . | .
CC12CCc3ccccc3C1(C)OC(=O)O2 (stereo not drawn) | 12 | 0 | -1 | 5 | . | .
COc1ccc(NC(=O)CC2S/C(=N/N=C3\CSC(=O)N3)NC2=O)cc1 (stereo not drawn) | 3 | -2 | -2 | 82* | 62* | 100*
Cc1cc(C(=O)N2CCN(CC(=O)c3cccs3)CC2)no1 | -4 | 0 | 0 | 61* | 7 | 12
CCOC(=O)c1cnc2ccc(OCC)cc2c1Nc1ccccc1F | -12 | 0 | -1 | -22 | . | .
COc1cccc(CN2CCN(C(=O)c3cccnc3)CC2)c1 | 6 | 0 | 1 | 70* | 15 | -6
O=C(c1ccc([N+](=O)[O-])cc1)N1CCN(Cc2cccnc2)CC1 | 6 | 1 | 1 | 74* | 6 | 18
COc1c(/C=N/NC(=O)c2ccccc2O)sc2ccccc12 | -11 | 0 | 1 | -12 | . | .
Fc1ccc(CN2CCN(Cc3ccncc3)CC2)cc1 | 14 | 1 | -1 | 83* | 6 | 9
OC[C@H]1OC([S-])[C@H](O)[C@@H](O)[C@@H]1O.[Au+] (stereo partly drawn) | 15 | 0 | 0 | 86* | 73* | 0 | AS interf DR=>6.5
CC1CCCC(N2CCN(Cc3cccc([N+](=O)[O-])c3)CC2)C1 (stereo not drawn) | -1 | 0 | -1 | 75* | 6 | -4
CCCC(=O)Nc1ccc(S(=O)(=O)Nc2ccc3c(c2)N(CC)C(=O)C(C)(C)CO3)cc1 | 6 | 0 | -1 | -2 | . | .
CCOC(=O)c1c(NC(=O)CN2CCN(C)CC2)sc2c1CC(C)(C)NC2(C)C | 6 | 0 | 1 | 53* | -2 | 1
SMILES | TEAD-YAP block | FBW7 act | GPR151 activ | MITF inh | MITF confirm | AlphaScreen intf2 | others
Oc1ccc2c(c1)C1CCCC1(N1CCOCC1)O2 (stereo not drawn) | 8 | 0 | 1 | 70* | 73* | -2 | AS interf DR=>6.5
O=C(NC1CC1)c1cccc(NS(=O)(=O)c2ccc(-c3ncnc4[nH]ccc34)cc2)c1 | -20 | 0 | -1 | 1 | . | .
CCn1ccc(C(=O)Nc2nc(-c3ccccn3)cs2)n1 | -23 | -1 | 3 | 83* | 73* | 101*
O=C(C1CCCN(Cc2cccnc2)C1)N1CCCCC1 (stereo not drawn) | 10 | 0 | 1 | 104* | -26 | -5
O=[N+]([O-])c1nn(-c2ccc(Cl)cc2)n(O)c1=Nc1ccc(Br)cc1 | 11 | 0 | -1 | 12 | . | .
Cc1ccc(-c2cc3nccc(C4CCNCC4)n3n2)cc1 | 4 | 0 | 0 | -2 | . | .
CCOC(=O)c1sc(NC(=O)CSc2nnc(CNC(=O)c3ccccc3F)n2Cc2ccccc2)c(C(=O)OCC)c1C | -2 | 0 | 1 | -7 | . | .
COc1ccc2[nH]c3c(=O)n(Cc4ccc(C(=O)NC5CC5)cc4)c(=S)[nH]c3c2c1 | -3 | 0 | -1 | 12 | . | .
c1ccc(COc2ccc(OCCn3ccnc3)cc2)cc1 | -45 | 0 | 1 | 81* | 7 | 2
Cn1nc(Oc2ccc(-c3ccccc3)cc2)c(=O)n(C)c1=O | -9 | 0 | -1 | 80* | 16 | 9
CCn1nc(C(=O)Nc2nnc(-c3ccc(F)cc3)o2)cc1C | -10 | -1 | 0 | 7 | . | .
NS(=O)(=O)c1ccc(CNc2ccc3ncc(-c4cccc(C(=O)O)c4)n3n2)cc1 | 0 | 0 | 1 | 69* | 9 | 11
Clc1ccc(CN2CCN(C3CCCCCC3)CC2)cc1 | -3 | 1 | 0 | 74* | -5 | 3
CN(C)CCCNc1ncnc2sccc12 | -7 | 0 | 0 | 73* | 2 | 11
O=C(NCc1ccccc1)NC1(C(=O)N2CCCC2)CCCCC1 | -1 | -1 | -1 | 68* | 9 | 32*
O=C(Cn1cnc2ccccc2c1=O)N1CCN(c2ccc(-c3ccccn3)nn2)CC1 | 6 | -1 | 3 | 116* | 112* | 101*
CCOc1ccc(C(=O)Nc2ccc(-n3nncc3-c3ccc(Br)cc3)cc2)cc1 | 9 | 0 | 1 | -2 | . | .
COc1cc(OC)c(CN2CCN(Cc3ccc4c(c3)OCO4)CC2)cc1Br | -5 | 0 | 3 | 39 | . | .
O=C1/C(=C/c2ccccn2)SC(=S)N1c1ccc2c(c1)OCO2 | -2 | 0 | 3 | 0 | . | .
COc1cc(-c2[nH]nc3c2C(c2ccc4c(c2)OCO4)C(C#N)=C(N)O3)cc(OC)c1OC (stereo not drawn) | 15 | 0 | 1 | 66* | -6 | -5
CCN(CC)CCCNC(C)C(=O)Nc1cc(C)on1 (stereo not drawn) | 4 | 0 | 1 | 80* | 12 | 16
COc1ccc2c(c1)OC(C)CN(CCC(=O)NCCc1ccccc1F)C2 (stereo not drawn) | -5 | 0 | 1 | 0 | . | .
Cc1cc(-c2cnc(C)nc2C2CCCN(Cc3cccnc3)C2)on1 (stereo not drawn) | 4 | 0 | 1 | 53* | 9 | 9
Cc1ccc(-c2ccccc2)n1-c1ccc(C(=O)O)cc1 | -9 | 0 | -2 | 0 | . | .
COc1cccc(-c2nc(-c3ccccc3)c(-c3cc([N+](=O)[O-])ccc3C)[nH]2)c1 | 3 | 0 | 0 | 18 | . | .
CCCC1CCC(C2CCC(=O)CC2)CC1 (stereo not drawn) | -5 | 0 | 3 | 53* | 14 | 13
CCOC(=O)C1=C(C)N=c2s/c(=C\c3ccc(-c4ccc(Cl)cc4Cl)o3)c(=O)n2C1c1ccc(Cl)cc1 (stereo not drawn) | 2 | 0 | 0 | 2 | . | .
O=[N+]([O-])c1ccc(CN2CCC(N3CCN(c4ccccc4F)CC3)CC2)cc1 | 16 | 0 | -1 | -2 | . | .
